# An excerpt weighted towards active compounds, which were near 6.7% of everything screened.
# C diff HTS: C. difficile growth inhibition | Clostridium difficile clinical isolate growth, OD600, 24 h; active compounds read low | growth activity, negative = inhibition, % at 16 µg/mL (by protocol) | actives 0.25% (n = 86,000);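 active means mean growth activity at or below -80% and every replicate also at or below -80%; inconclusive means mean at or below -80% but some replicate above -80%; inactive means mean growth activity above -80%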;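 further: 0% = DMSO wells and -100% = levofloxacin 16 µg/mL wells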
# T cruzi growth-1: T. cruzi proliferation inhibition; T. cruzi beta-gal in NIH3T3, GalScreen luminescence, 90 h; inhibition, % at 8.34 µM; actives 5.9% (n = 77,000);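 active means mean inhibition above about 93%, with at least 55% of replicates each passing it, limit read from the data, passing the limit was not always enough; inconclusive means only one of those two conditions holds; inactive means neither condition holds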
# Pf Dd2 growth: inhibitors of Plasmodium falciparum Dd2 growth | activity change, % at 10 µM | actives 2.3% (n = 94,000) | P. falciparum Dd2 growth, SYBR Green, 72 h; active compounds read low; in the data active means activity change below about -80%; inconclusive means no clear call, values can overlap the other calls
# T cruzi growth-2: Trypanosoma cruzi proliferation inhibition; actives 72% (n = 5,600); inhibition, % at 8.35 µM; T. cruzi beta-gal in NIH3T3, GalScreen luminescence, 90 h; AID 651739; shares compounds with T cruzi growth-1;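 active means mean replicate inhibition above about 95% and at least 55% of replicates individually reaching it, limit read from the data; inconclusive means only one of the two criteria is met; inactive means neither criterion is met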
# T cruzi growth-3: blocks T. cruzi growth in NIH3T3 host cells | shares compounds with T cruzi growth-1 | T. cruzi beta-gal in NIH3T3, GalScreen luminescence, 90 h | inhibition, % at 2.09 µM | actives 21% (n = 5,600);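 active means mean inhibition above about 95%, with at least 55% of replicates also reaching it, limit read from the data; inconclusive means meets just one of the two conditions; inactive means meets neither condition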;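 further: plate controls were neutral control median for no effect and positive control median for full effect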
# NIH3T3 tox: NIH/3T3 (mouse) viability loss | cytotoxicity (signal decrease), % at 8.35 µM | actives 14% (n = 5,600) | NIH/3T3 viability, CellTiter-Glo ATP luminescence, 90 h | shares compounds with T cruzi growth-1;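 active means mean signal decrease across replicates above about 35% based on untreated-well scatter, with enough replicates individually passing, limit read from the data; inconclusive means no rule stated though some were filed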;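 further: 0% = median of neutral control wells and 100% = median of positive control wells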
# NIH3T3 tox 2: cytotoxicity in mouse NIH/3T3 fibroblasts; inhibition, % at 24.9 µM; actives 56% (n = 5,600); shares compounds with T cruzi growth-1; NIH/3T3 viability, CellTiter-Glo ATP luminescence, 90 h;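 active means mean loss of cell viability signal at or above a set limit, and enough replicates individually reaching it; inconclusive means meets only the mean limit or only the replicate share; inactive means meets neither condition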;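 further: 0% = median of neutral control wells and 100% = median of positive control wells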
# An asterisk follows results filed as active; ? = inconclusive; · = not tested or not shown.
SMILES,C diff HTS,T cruzi growth-1,Pf Dd2 growth,T cruzi growth-2,T cruzi growth-3,NIH3T3 tox,NIH3T3 tox 2
C[C@H](O)C#Cc1cnc2c(c1)C(=O)N([C@H](C)CO)C[C@@H](C)[C@H](CN(C)C(=O)Cc1ccncc1)O2,-2,·,19,·,·,·,·
CC(=O)N(C)C[C@@H]1Oc2cc(C3=CCCCC3)ccc2S(=O)(=O)N([C@@H](C)CO)C[C@H]1C,·,20,-6,·,·,·,·
O=C(N[C@H]1CC[C@H](CCNC(=O)C2CCOCC2)O[C@H]1CO)c1ccccn1,1,-18,14,·,·,·,·
CN(C)C(=O)c1ccc(-c2ccc3c(c2)[C@H]2[C@H](CCN2C(=O)c2ccccn2)[C@H](CO)N3C)cc1,-3,58,-14,·,·,·,·
CCCN(C)C[C@@H]1Oc2cc(C#Cc3ccccc3OC)ccc2S(=O)(=O)N([C@H](C)CO)C[C@@H]1C,11,97*,-84*,108*,81,21,107*
C[C@H]1CCCCO[C@@H](CN(C)C(=O)Nc2ccccc2)[C@@H](C)CN([C@@H](C)CO)C(=O)c2cc(NC(=O)Cc3ccccc3)ccc2O1,·,27,7,·,·,·,·
C[C@@H]1CN([C@@H](C)CO)C(=O)c2cccc(NS(=O)(=O)c3cccs3)c2O[C@@H]1CN(C)S(=O)(=O)c1cccs1,-2,49,-72,·,·,·,·
O=C(C[C@@H]1CC[C@H]2[C@@H](COC[C@H](O)CN2CCC(F)(F)F)O1)NCC1CCCCC1,-2,109*,-13,46,13,8,-1
C[C@H](CO)N1C[C@H](C)[C@H](CN(C)Cc2ccccc2)Oc2cc(C#CC(C)(C)O)ccc2S1(=O)=O,-5,60,-16,·,·,·,·
C[C@@H]1CN([C@@H](C)CO)C(=O)c2cc(NC(=O)Cc3cn(C)c4ccccc34)ccc2O[C@H]1CN(C)Cc1ccncc1,-1,46,-21,·,·,·,·
CCCC(=O)N1CC2(CN(C(=O)Nc3cccc(F)c3)C2)c2c(n(C)c3cc(OC)ccc23)[C@@H]1CO,17,·,-23,·,·,·,·
C[C@@H]1CN([C@@H](C)CO)C(=O)c2c(c3ccccc3n2C)-c2ccccc2CO[C@H]1CN(C)S(=O)(=O)c1cccc(F)c1,8,91,-67,·,·,·,·
O=C(c1cccc(F)c1)N1CCCCN2[C@@H](CO)[C@@H](c3ccc(/C=C/c4ccccc4)cc3)[C@@H]2C1,-75,109*,-64,101*,79,66*,105*
O=C(Nc1cccc(F)c1)N1CCCCN2[C@H](CO)[C@H](c3ccc(-c4ccccc4F)cc3)[C@H]2C1,-29,101*,-28,104*,112*,117*,104*
C[C@H]1CN([C@@H](C)CO)C(=O)Cc2cc(NC(=O)Nc3ccc4c(c3)OCO4)ccc2O[C@@H]1CN(C)S(=O)(=O)c1ccccc1,9,1,13,·,·,·,·
Cc1ccc(S(=O)(=O)N(C)C[C@H]2OCCCC[C@@H](C)Oc3ccc(NC(=O)c4ccccc4)cc3C(=O)N([C@@H](C)CO)C[C@H]2C)cc1,·,11,-65,·,·,·,·
CO[C@H]1CN(C)C(=O)c2cc(NS(C)(=O)=O)ccc2OC[C@H](C)N(C(=O)C2CCCCC2)C[C@H]1C,·,92,·,·,·,·,·
COc1ccccc1-c1ccc2n(c1=O)C[C@H]1[C@H](CO)[C@@H](C(=O)N(C)C)N(CC3CCOCC3)[C@@H]21,2,32,-10,·,·,·,·
C[C@H](CO)N1C[C@H](C)[C@H](CN(C)C(=O)Nc2cc(F)ccc2F)Oc2cc(-c3ccc(C#N)cc3)ccc2S1(=O)=O,48,75,-49,·,·,·,·
C[C@@H]1CCCCO[C@@H](CN(C)CC2CCCCC2)[C@H](C)CN([C@@H](C)CO)C(=O)c2cc(NC(=O)Nc3ccccc3)ccc2O1,12,105*,-71,101*,58,31,104*
C[C@@H]1CCCCO[C@@H](CN(C)C(=O)Nc2cccc3ccccc23)[C@@H](C)CN([C@H](C)CO)C(=O)c2cc(NC(=O)c3ccccc3)ccc2O1,6,45,-53,·,·,·,·
COc1ccc2c3c([nH]c2c1)[C@H](CO)N(C(=O)CN(C)C)CC31CCN(CC2CC2)CC1,10,·,3,·,·,·,·
C[C@@H](O)C#Cc1ccc([C@H]2[C@H](CO)N3CCCCN(S(=O)(=O)c4ccccc4)C[C@@H]23)cc1,-6,105*,-19,71,-3,2,5
CC=Cc1ccc2n(c1=O)C[C@@H]1[C@@H](CO)[C@H](C(=O)NCCc3cn(C)cn3)N(C(=O)C3CC3)[C@H]21 (mixture of isomers),-1,30,0,·,·,·,·
CCc1csc(N2[C@H](C#N)[C@@H](c3ccc(-c4cccc(F)c4)cc3)[C@H]2CO)n1,13,100*,-14,108*,89,29,31*
SMILES,C diff HTS,T cruzi growth-1,Pf Dd2 growth,T cruzi growth-2,T cruzi growth-3,NIH3T3 tox,NIH3T3 tox 2
C[C@H](CO)N1C[C@H](C)[C@@H](CN(C)S(=O)(=O)c2ccc(F)cc2)OCCCC[C@H](C)Oc2ccc(NS(=O)(=O)c3ccc(F)cc3)cc2C1=O,-5,98*,-40,96*,40,66*,59*
C[C@H](CO)N1C[C@H](C)[C@H](CN(C)C(=O)C2CC2)Oc2ncc(-c3ccccc3F)cc2C1=O,·,24,29,·,·,·,·
C[C@H](CO)N1C[C@H](C)[C@H](CN(C)C(=O)Nc2ccc(F)cc2)OCCCC[C@H](C)Oc2ccc(NC(=O)C3CCCCC3)cc2C1=O,6,75,-11,·,·,·,·
C[C@H]1CCCCO[C@H](CN(C)S(=O)(=O)c2cn(C)cn2)[C@@H](C)CN([C@@H](C)CO)C(=O)c2cc(NC(=O)Nc3ccccc3)ccc2O1,8,44,-48,·,·,·,·
CN1c2ccc(C3=CCCCC3)cc2[C@@H]2[C@@H](CCN2C(=O)C2CCOCC2)[C@H]1CO,-9,105*,17,102*,73,5,18
COc1ccc2c3c(n(C)c2c1)[C@H](CO)N(C(=O)c1cccnc1)CC31CCN(S(C)(=O)=O)CC1,-1,·,-19,·,·,·,·
COc1ccc(S(=O)(=O)N(C)C[C@@H]2Oc3cc(-c4ccccc4OC)ccc3S(=O)(=O)N([C@@H](C)CO)C[C@@H]2C)cc1,11,126*,-62,114*,100*,45*,25
COc1ccc(NC(=O)N(C)C[C@@H]2Oc3ccc(NC(=O)NC4CCCCC4)cc3CC(=O)N([C@H](C)CO)C[C@H]2C)cc1,1,-5,12,·,·,·,·
C[C@@H]1CN([C@H](C)CO)C(=O)c2cc(NC(=O)NC3CCCCC3)ccc2O[C@H]1CN(C)Cc1ccc(Cl)c(Cl)c1,3,93*,-4,106*,-22,20,13
CCCNC(=O)C[C@@H]1C[C@@H]2c3cc(NS(=O)(=O)c4cccc(OC)c4)ccc3O[C@@H]2[C@H](CO)O1,-1,-33,11,·,·,·,·
Cc1noc(C)c1NC(=O)Nc1ccc2c(c1)C(=O)N([C@H](C)CO)C[C@@H](C)[C@H](CN(C)S(=O)(=O)c1c(C)noc1C)OCCCC[C@@H](C)O2,-1,-8,-16,·,·,·,·
COc1cccc(S(=O)(=O)N2CCCCN3[C@H](CO)[C@@H](c4ccc(C#CC(C)C)cc4)[C@@H]3C2)c1,6,?,-51,99*,83,7,55*

# Source: PubChem (Broad Institute)
